Measured values: ChEMBL document CHEMBL4513216, “Probing the Open Global Health Chemical Diversity Library for Multistage-Active Starting Points for Next-Generation Antimalarials” (ACS Infect Dis, 2020)
Screen size: about 69,000 compounds; about 8,600 (12%) showed an effect of 50% or more. The list comes from a sample in which strong results are over-represented; it also holds similar structures and randomly drawn compounds.

Test system: Plasmodium berghei
Assay: Screen against P. berghei liver stage (PbLuc), transformed with Luciferase, at 10uM
Format: functional, HepG2
Details: tested at 10 uM

Row | Structure (SMILES) | INHIBITION
1 | Cc1ccc(CNC(=O)N2CCCC(NS(C)(=O)=O)C2)cc1 (stereo unspecified) | 9.64%
2 | CCC[C@H]1CN(S(C)(=O)=O)C[C@@H]1NC(=O)COC(C)C | 34.9%
3 | O=C(c1nc(Cc2c[nH]c3ccccc23)no1)N1CCCCC1 | 55.4%
4 | CC(C)(O)CN1CCN(C(=O)c2cnn(-c3ccccc3F)c2)CC1 | 58.5%
5 | Cc1ocnc1C(=O)N(C)[C@@H]1CCC[C@@H](N2CCCC2)[C@@H]1O | 39.3%
6 | Cc1cc(C[C@@H]2CCC[C@H]2NCc2cc(C)c(O)c(C)c2)on1 | 26.7%
7 | Cc1c(C2CC2)n[nH]c1NC(=O)C1CCCN(C(=O)NCC(C)C)C1 (stereo unspecified) | 35.7%
8 | OC[C@H]1CCCN1c1nccc(-c2cncnc2C2CCCCC2)n1 | 64.9%
9 | COCCN1CC(C(=O)N(C)Cc2csc(C)n2)CC1=O (stereo unspecified) | 57.8%
10 | O=C(C[C@@H]1COC[C@H]2CN(Cc3ccc(F)cc3)C[C@@H]12)N1CCCCO1 | -13.4%
11 | Cc1nn(C)c(C)c1CCC(=O)N(C)Cc1ccc(C#N)cc1 | -12.5%
12 | CCCc1nnc2sc(C3CCS(=O)(=O)CC3)nn12 | 33%
13 | O=C1CCC2(CCN(c3ncc(F)cn3)CC2)N1Cc1ccncc1 | 35.8%
14 | Cn1nc(C(=O)N2CCCCC2c2nc3cc(F)ccc3[nH]2)ccc1=O (stereo unspecified) | 11.8%
15 | CCCN1CC[C@@H]2[C@@H](CO[C@H]2CNC(=O)c2nccn2C)C1 | 34%
16 | Cc1nc(C)n(CC2CCCN2CC(=O)NCCC#N)n1 (stereo unspecified) | 8.38%
17 | Cc1cnn(CC2CCCN2C(=O)CCc2ccncc2)c1 (stereo unspecified) | -14%
18 | CCc1nnc(Nc2cccc(C3CCN(C(=O)CNC)CC3)n2)s1 | -17.7%
19 | Cc1noc(C)c1CN1CCn2c(CN3CCN(C)CC3)cnc2C1 | 21.6%
20 | CC(C)Nc1nc(N2CCOCC2)nc2c1CN(Cc1ccoc1)CC2 | 55.2%
21 | CN(C)c1ccc(-c2cc(=O)n3c(n2)CCCCC3)cc1 | 35.1%
22 | CN(C)c1cc(CNC(=O)c2cccc(F)c2)ccn1 | 24%
23 | COc1ccc(C(=O)N2CCCCC2c2nccs2)c(OC)c1 (stereo unspecified) | 7.12%
24 | Cc1cc(-n2cncn2)n2ncnc2n1 | 47.1%

Row | Structure (SMILES) | INHIBITION
25 | Cc1nc(CN2CCCC(Cn3cncn3)C2)no1 (stereo unspecified) | 34.7%
26 | CC(C)NC(=O)N1CCCn2cnc(CO)c2C1 | -3.77%
27 | Cc1nc2c(c(NC3CC3)n1)CCN(C(=O)C(C)(C)O)CC2 | 20.5%
28 | CCc1csc(C2CCCN(C(=O)COc3cc(C)on3)C2)n1 (stereo unspecified) | 46.2%
29 | Cc1cccnc1NC(=O)C1CCCN1Cc1ccccc1 (stereo unspecified) | -10.4%
30 | CCOC[C@@H]1CCC[C@@]12CN(Cc1cccnc1)CCO2 | 48.6%
31 | N#Cc1cccc(OCCN2CCn3c(nnc3C3CC3)C2)c1 | -1.14%
32 | C[C@H](NC(=O)c1cccc(CCC(C)(C)O)c1)C(N)=O | 10.3%
33 | O=C(c1ccnnc1)N1C[C@@H]2COC[C@]2(COCC2CC2)C1 | 46.2%
34 | COC(C)(C)C(=O)NCC1CCN(Cc2cc3ccccc3[nH]2)C1 (stereo unspecified) | 40.8%
35 | COCCO[C@@H]1CCN(Cc2csc(C)n2)[C@H]1Cc1ccccc1 | 18.1%
36 | Cc1cc(CN2CCc3cncnc3C2)on1 | -40.5%
37 | Cc1nc2sccn2c1CNC1(c2ccccc2F)CCCC1 | 52.4%
38 | Cc1cccc(S(=O)(=O)N2C[C@@H]3C[C@H](C(=O)NCC4CC4)[C@H](C2)O3)c1 | 2.4%
39 | Cc1nc(CN2CCC3(CC2)CCN(C(=O)c2cscn2)C3)cs1 | 75.4%
40 | Cc1nnc(CN2CCN(C(C)c3nc(C4CC4)no3)CC2)o1 (stereo unspecified) | -33.7%
41 | O=C(CC1CC1)NC[C@]12COC[C@H]1CN(c1ncccn1)C2 | 88%
42 | CCc1noc(CN2CCN(CCO)CC2)n1 | 15.8%
43 | CNCc1cc(F)ccc1Oc1ccc(Cl)cc1 | 35.2%
44 | OC1(c2cn(C3CCN(C4CCSC4)CC3)nn2)CCCC1 (stereo unspecified) | -23%
45 | CC(c1nc(C2CC2)no1)N(C)Cc1ccc(C#N)cc1 (stereo unspecified) | -4.4%
46 | CSc1ccc(NCc2csc(CS(C)(=O)=O)n2)cc1F | 17%
47 | CCn1nc(C)c2nc(C(C)C)nc(N(C)Cc3ccco3)c21 | 11.8%
48 | Cc1nc(C)c(C(C)NCc2c(C)nn(CC(C)C)c2N(C)C)s1 (stereo unspecified) | 50%

Row | Structure (SMILES) | INHIBITION
49 | c1cncc(CN2CCn3cc(Cn4cccn4)nc3C2)c1 | 31.7%
50 | Cn1cc(NC(=O)CNC(=O)N2CCN(c3ccc(F)cc3)CC2)cn1 | 9.55%
51 | COCCC(=O)N1CC2(CCN(Cc3ccncc3)CC2)C1 | 47.4%
52 | CNC(=O)NC(=O)CCSCc1cc(F)cc2cccnc12 | 11.5%
53 | OC(CNCc1nnc2ccccn12)c1ccc2c(c1)OCCCO2 (stereo unspecified) | 17%
54 | Cc1nnc(SCc2cc(=O)n3c4c(sc3n2)CCCC4)[nH]1 | 25.8%
55 | Cc1ccc2nc(CN(C)Cc3n[nH]c4c3CCCCC4)[nH]c2c1C | 69.6%
56 | COC1CC2(CCN(Cc3nccn3C)CC2)C1 | -43.1%
57 | Cc1ccc2c(n1)N(CCN(C)C)CCN(C(=O)c1cscn1)C2 | 38.1%
58 | OC1CCN(Cc2ccc(CNc3ncc(Cl)cc3F)cc2)CC1 | 63.7%
59 | O=C(Nc1nc(-c2ccccc2)ns1)N1CCC(F)CC1 | -47%
60 | COc1cccc(-n2nnc(C(=O)N3CCCC3)c2C)c1 | 2.26%
61 | CN1CCN([C@@H]2CCN(Cc3cccc(-n4cccn4)c3)C[C@H]2O)CC1 | 22.9%
62 | CC[C@@H]1N(Cc2ccsc2)CCC[C@]12CCC(=O)N2CCOC | 52.4%
63 | CCC(C)CNc1ccc2oc(COC)nc2c1 (stereo unspecified) | -23.2%
64 | Cn1cc(CN2C[C@@H]3COC[C@]3(C(=O)NCc3ccccn3)C2)cn1 | 13.7%
65 | NC(=O)C1=NC2=NS(=O)(=O)c3ccccc3N2N1Cc1ccc(Br)cc1 | 1.96%
66 | COc1cc(-c2cccc3c2OC(CN)C3)ccc1O (stereo unspecified) | 50.8%
67 | O=C1CCCCN1CCc1nc(C2(c3ccc(F)cc3)CCOC2)no1 (stereo unspecified) | -15.5%
68 | CCN(CC)C(=O)c1nc2c(s1)CCN(Cc1cccc(OC)c1)CC2 | 66.8%
69 | c1ccc(CN2C[C@@H]3CC[C@H]2CN(Cc2nnc(C4CC4)o2)C3)cc1 | 45.4%
70 | O=C(c1ccco1)N1C[C@H]2CCCN(Cc3nccs3)[C@H]2C1 | 1.71%
71 | CN(C)c1cc(C(=O)Nc2ccccc2C(=O)NC(C)(C)C)ccn1 | 7.4%
72 | NC(=O)NC(=O)CN1CCN(CC2CC2)c2ccccc21 | 35.3%

Row | Structure (SMILES) | INHIBITION
73 | COCc1cn(C2CCN(CCC(C)c3ccccc3)CC2)nn1 (stereo unspecified) | 55.7%
74 | CNC(=O)Cc1ccc(NC(=O)NCc2ncc(C)s2)cc1 | 64%
75 | CC(C)NC(=O)Nc1ccc(-c2nc3c([nH]2)CCNC3)cc1 | -100%
76 | CCNC(=O)NC(=O)CN1CCC(c2cccc(F)c2)C1 (stereo unspecified) | 15.8%
77 | Cn1c(NCC(O)c2ccc(F)cc2)c(C#N)c(=O)n(C)c1=O (stereo unspecified) | -60.8%
78 | CC(=O)Nc1ccc(Cl)c(C(=O)N(C)C(C)c2ccon2)c1 (stereo unspecified) | 18.3%
79 | O=C(COc1ccccc1F)N1CCCCC1c1ccn2ccnc2n1 (stereo unspecified) | 63.4%
80 | CCCC(C)CS(=O)(=O)NCc1cccnc1N(C)C (stereo unspecified) | -33.9%
81 | Cc1cccc(CN2CCC3(CC2)CC(Oc2cccnc2)C3)n1 | 0.923%
82 | CSc1ccccc1CN1CCn2nc(CNC(C)=O)cc2C1 | 55.4%
83 | Cc1cc(C(=O)NC2CCN(CC(N)=O)CC2)nn1C(C)(C)C | -1.54%
84 | O=C1NCC[C@]12CN(Cc1nccs1)C[C@H]2c1ccccc1 | 45.8%
85 | O=C1[C@H]2CN(Cc3ccco3)C[C@H]2CN1c1ccsc1 | 31.1%
86 | Cn1ncc2c(N3CCS(=O)(=O)CC3)nc(-c3cccnc3)nc21 | 35%
87 | Fc1cnc(N2C[C@@H]3C[C@@H](c4nc(C5CC5)cs4)O[C@@H]3C2)nc1 | 62.3%
88 | Cc1ccc(N2CCCC(NCc3nnc(-c4ccco4)o3)C2)nn1 (stereo unspecified) | 11.94%
89 | O=C1CCC(c2ccc(Cl)cc2)=NN1CN1CCSCC1 | 6.34%
90 | Cc1nc(CN2CCCC2c2[nH]ncc2C(=O)N(C)C)cs1 (stereo unspecified) | 8.53%
91 | Cc1[nH]ncc1CCCNC(=O)Nc1ccccc1 | 24.6%
92 | CC(C)N(C)Cc1cncc2c1CCN(CC1CC1)C2 | 44.8%
93 | CNC(=O)[C@@H](c1ccccc1OC)N1CCC[C@H]1C(=O)NC1CC1 | 35.4%
94 | O=C([C@H]1CCCO1)N1CCc2ncnc(NC3CC3)c2CC1 | 48.5%
95 | O=C(O)c1ccccc1-c1ccc(CN2CCC(CO)C2)cc1 (stereo unspecified) | -12.3%
96 | CCc1nc(C2CCCN2Cc2noc(Cc3ccccc3)n2)no1 (stereo unspecified) | 72.8%

Row | Structure (SMILES) | INHIBITION
97 | CCN(C)c1ncnc2c1CCN(C(=O)c1cccn1C)CC2 | 52%
98 | O=C(O)CCC(=O)Nc1nn(Cc2ccccc2Cl)cc1Cl | 19.3%
99 | COc1ccc(C(C(=O)O)N2CCCN(C3CCCCC3)CC2)cn1 (stereo unspecified) | 32.7%
100 | CCC(=O)c1ccc(OCC(=O)NC(C)c2nnn[nH]2)cc1 (stereo unspecified) | -47.9%
101 | COc1cc(CNC(=O)COC2CCCCC2)ccc1O | 26.5%
102 | O=C(NCCN1CCOCC1)c1ccc(-c2ccccc2)[nH]c1=O | -14.1%
103 | O=C(NCC1CC1)C1=NOC2(CCN(Cc3ccc4c(c3)OCO4)C2)C1 (stereo unspecified) | 6.38%
104 | Cc1cc(S(=O)(=O)NC(=O)CCc2cccnc2)c(C)s1 | 32%
105 | CC(NC(=O)Cc1ccccc1F)(C(N)=O)c1cccc(Cl)c1 (stereo unspecified) | 32%
106 | COc1ccc(C2c3c(N)nc(SC)nc3N=C3CCCC(=O)C32)cc1 (stereo unspecified) | 21.7%
107 | CC(=O)N1CCCC1c1nc(CN(C)C(=O)C(C)C)cc(N(C)C)n1 (stereo unspecified) | 23.9%
108 | COc1ccc(F)cc1S(=O)(=O)NCC(O)c1sccc1C (stereo unspecified) | 16.9%
109 | COCCN1CCO[C@@H]2CN(C(=O)Cc3cccc(F)c3)CC[C@@H]2C1 | 10.5%
110 | O=C1CC(c2cccnc2)c2c(sc3c2CCCC3)N1 (stereo unspecified) | 26.9%
111 | CNC(=O)C1CCN(C(=O)NCCc2ccc(Cl)s2)CC1 | 23.5%
112 | CN(C)c1ncccc1CNS(=O)(=O)c1c(F)cccc1F | 11.6%
113 | CN(C)C(=O)N1CCC(c2nc3ccc(-c4ccccc4)cn3n2)CC1 | 65.3%
114 | CC(=O)NCCOc1cccc(Br)c1 | 48.8%
115 | CN1CCOCC12CCN(Cc1ccoc1)CC2 | -13.2%
116 | COc1ccc(C)cc1CN(C)CC(N)=O | -33.4%
